The source of these data is PubChem BioAssay (NCI).

Structures are written as SMILES. Several values for one entry are separate records, joined by “and”; a condition that tells them apart may be missing. Equal entries are not always repeated. The panel holds about 83,000 compounds, 20% with a hit somewhere; the sample as a whole holds those more often.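 Note: values are percent growth. 100 is the growth of untreated cells, values between 100 and 0 indicate rising inhibition; between -100 and 0 indicates cell death.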 Unmarked numbers belong to inactive results. Activity calls are given as the source filed them. How the source made its calls: active means growth percent below 10; inactive means the rest.

Among the test systems are SK-MEL-2 melanoma; EKVX NSCLC; SN12C renal; UO-31 renal; TK-10 renal; ACHN renal; CAKI-1 renal; A498 renal; CCRF-CEM leukemia; MOLT-4 leukemia; SR leukemia; RPMI-8226 leukemia; OVCAR-8 ovarian; OVCAR-5 ovarian; OVCAR-4 ovarian; SK-OV-3 ovarian; OVCAR-3 ovarian; HS 578T breast; IGROV1 ovarian; NCI/ADR-RES ovarian.
Common to all, as to assay: NCI-60 one-dose screen, 48 h (100 = growth as untreated, 0 = no growth, -100 = all killed)
Holding throughout (conditions): 10 µM unless noted

For `CCOC(=O)/C(F)=C/C1CC1C1CCN(C(=O)OC(C)(C)C)CC1` (stereo unspecified), the growth in the assay on SK-MEL-2 melanoma was 110%; with EKVX NSCLC, 74.4%; with SN12C renal it was 62.6%; with UO-31 renal it was 81.6%; in the assay with TK-10 renal, 104%; with ACHN renal, 97.4%. Also, the growth with CAKI-1 renal was 93.7%; with A498 renal it was 127%; in the assay on CCRF-CEM leukemia it was 104%; in the assay on MOLT-4 leukemia it was 106%; in the assay on SR leukemia, 89.6%; in the assay with RPMI-8226 leukemia it was 102%. For the same compound, the growth is 103% in the assay with OVCAR-8 ovarian; 111% in the assay with OVCAR-5 ovarian; 94.8% in the assay on OVCAR-4 ovarian; 110% in the assay on SK-OV-3 ovarian; 111% in the assay on OVCAR-3 ovarian; 110% with HS 578T breast.

Regarding `COc1cccc(-c2ccc(/C=N/NC(=O)c3[nH]c4ccc(Br)cc4c3-c3ccccc3)s2)c1`, the growth in the assay with SK-MEL-2 melanoma was -3.93% (active); with EKVX NSCLC, 17.9%; with SN12C renal, 0.265% (active); in the assay with UO-31 renal, 19.9%; in the assay with TK-10 renal it was 8.47% (active); with ACHN renal, 7.04% (active). For the same compound, the growth in the assay on CAKI-1 renal was 9.77% (active); in the assay with A498 renal, 63.2%; in the assay on CCRF-CEM leukemia, 16%; in the assay on MOLT-4 leukemia, 6.82% (active); in the assay with SR leukemia it was 6.57% (active); in the assay on RPMI-8226 leukemia it was -22.9% (active). Besides, the growth is 0.0466% (active) with OVCAR-8 ovarian; -5.23% (active) with OVCAR-5 ovarian; 31.7% in the assay on OVCAR-4 ovarian; 22.1% in the assay on SK-OV-3 ovarian; -40.5% (active) with OVCAR-3 ovarian; 17.8% with HS 578T breast.

On to `O=c1[nH]c2ccccc2cc1CSc1ccccc1Nc1nccc(-c2ccc3c(c2)OCO3)n1`, for which the growth in the assay with SK-MEL-2 melanoma was 96.7%; in the assay with EKVX NSCLC, 86.6%; with SN12C renal, 57%; in the assay with UO-31 renal, 77.6%; in the assay with TK-10 renal, 107%; in the assay on ACHN renal it was 51.6%. Also, the growth in the assay with CAKI-1 renal was 16%; in the assay with A498 renal it was 126%; in the assay with CCRF-CEM leukemia, 101%; in the assay on MOLT-4 leukemia, 93.6%; in the assay with SR leukemia it was 103%; with RPMI-8226 leukemia, 92.2%. In addition, the growth with OVCAR-8 ovarian is 46.8%; in the assay with OVCAR-5 ovarian, 99.5%; in the assay with OVCAR-4 ovarian it was 25.4%; with SK-OV-3 ovarian, 82.7%; in the assay on IGROV1 ovarian, 99.2%; in the assay with HS 578T breast, 34.7%. Also, in the assay with NCI/ADR-RES ovarian, the growth is 53.1%.

With `CC(=O)Nc1cccc(-n2c(COc3ccc(Br)cc3)nc3ccccc32)c1`, the growth with SK-MEL-2 melanoma was 95.4% and 112%; with EKVX NSCLC, 98.1% and 103%; in the assay on SN12C renal, 104% and 110%; with UO-31 renal, 69.3% and 86.1%; in the assay with TK-10 renal it was 119% and 110%; with ACHN renal it was 79.6% and 107%. In addition, the growth was 72.4% and 101% in the assay with CAKI-1 renal; 105% and 124% in the assay on A498 renal; 95.9% and 98.5% in the assay on CCRF-CEM leukemia; 84.6% and 101% in the assay on MOLT-4 leukemia; 79.1% and 87.9% in the assay with SR leukemia; 87.2% and 107% in the assay on RPMI-8226 leukemia. In addition, the growth with OVCAR-8 ovarian is 113% and 114%; with OVCAR-5 ovarian, 105% and 109%; in the assay on OVCAR-4 ovarian, 88.1% and 101%; in the assay with SK-OV-3 ovarian it was 76.5% and 107%; in the assay with IGROV1 ovarian, 90.7% and 111%; in the assay with HS 578T breast it was 78.2% and 106%. In the assay on NCI/ADR-RES ovarian, the growth is 89.3% and 104%.

Turning to `Oc1ccc(Cl)c(Nc2nc(SCCN3CCOCC3)nc3c2cnn3CC(Cl)c2ccc(Br)cc2)c1` (stereo unspecified), the growth with SK-MEL-2 melanoma is 20.6%; in the assay with EKVX NSCLC it was 37%; with SN12C renal it was 35%; in the assay on UO-31 renal, 14%; with TK-10 renal it was 36.1%; in the assay on ACHN renal, 12.9%. In addition, the growth in the assay with CAKI-1 renal was 21.2%; with A498 renal, 63.4%; in the assay on CCRF-CEM leukemia, 3.42% (active); in the assay with MOLT-4 leukemia, -24% (active); in the assay on SR leukemia it was -26.7% (active); in the assay with RPMI-8226 leukemia it was 19.2%. The growth was 16.5% in the assay on OVCAR-8 ovarian; 50.4% with OVCAR-5 ovarian; 31.7% in the assay on OVCAR-4 ovarian; 65.8% with SK-OV-3 ovarian; 29.9% with OVCAR-3 ovarian; -15.5% (active) in the assay with HS 578T breast. Also, the growth with NCI/ADR-RES ovarian was 13.5%.

With `COc1ccc(C(=O)c2c(N)c(C#N)cn2-c2ccc([N+](=O)[O-])cc2)cc1`, the growth was 108% in the assay on SK-MEL-2 melanoma; 93.6% in the assay with EKVX NSCLC; 101% in the assay with SN12C renal; 90.1% with UO-31 renal; 117% with TK-10 renal; 106% in the assay with ACHN renal. The growth is 85.4% in the assay with CAKI-1 renal; 126% with A498 renal; 112% in the assay on CCRF-CEM leukemia; 105% in the assay with MOLT-4 leukemia; 94.5% in the assay on SR leukemia; 108% in the assay on RPMI-8226 leukemia. For the same compound, the growth is 88.5% in the assay with OVCAR-8 ovarian; 107% in the assay on OVCAR-5 ovarian; 101% in the assay with OVCAR-4 ovarian; 93.9% in the assay on SK-OV-3 ovarian; 122% with OVCAR-3 ovarian; 95.2% in the assay with HS 578T breast. The growth in the assay with NCI/ADR-RES ovarian is 98.2%.

For `Cc1ccc(C(=O)Nc2cccc(C(=O)NC(=S)Nc3ccc(S(N)(=O)=O)cc3)c2)cc1`, the growth in the assay with SK-MEL-2 melanoma was 82.7%; with EKVX NSCLC, 88.2%; in the assay on SN12C renal, 76.8%; in the assay with UO-31 renal it was 69.4%; with TK-10 renal, 104%; in the assay on ACHN renal, 69.3%. For the same compound, the growth in the assay on CAKI-1 renal is 49.5%; in the assay with A498 renal, 109%; in the assay on CCRF-CEM leukemia it was 84.5%; with MOLT-4 leukemia, 59.2%; with SR leukemia, 79.7%; in the assay on RPMI-8226 leukemia, 82.2%. For the same compound, the growth in the assay on OVCAR-8 ovarian was 51.1%; with OVCAR-5 ovarian it was 91.5%; in the assay on OVCAR-4 ovarian, 31.6%; with SK-OV-3 ovarian it was 77%; in the assay on OVCAR-3 ovarian it was 78.8%; with HS 578T breast, 63.8%. The growth with NCI/ADR-RES ovarian was 84.8%.
